Test results published in PubChem BioAssay (EPA / NIEHS).
Calls of active or inactive are those of the source. How the source made its calls: active means hit-call score of the fitted dose curve at least 0.9, where 1 is the maximum; inactive means score below 0.9.

What was measured:
Settings in all cases: mRNA level, 48 h; actives raise or lower the signal
[1] = read-out: Pro-epidermal growth factor (Homo sapiens) (UniProt P01133); test: LTEA_HepaRG_EGF: Life Technologies and Expression Analysis (LTEA) Assay for Epidermal growth factor (EGF) using HepaRG (AID 2283489)
How it was run: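 Concentration-response mRNA assay: HepaRG cells dosed 48 h (max 100 uM, 0.5% DMSO), EGF measured by qRT-PCR and normalized to ACTB/GAPDH/POLR2A.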

[2] = read-out: Early growth response protein 1 (EGR1) transcription factor, EGR1 (gene 1958); test: LTEA_HepaRG_EGR1: Life Technologies and Expression Analysis (LTEA) Assay for Early growth response protein 1 (EGR1) transcription factor using HepaRG (AID 2283490)
How it was run: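 Differentiated HepaRG cells in serum-free induction medium exposed 48 hours, duplicate, to 8 half-log concentrations up to 100 uM in 0.5% DMSO. EGR1 mRNA measured by TaqMan qRT-PCR, normalized to ACTB, GAPDH, POLR2A; bidirectional fit versus DMSO.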

[3] = read-out: Ezrin (EZR), EZR (gene 7430); test: LTEA_HepaRG_EZR: Life Technologies and Expression Analysis (LTEA) Assay for Ezrin (EZR) using HepaRG (AID 2283491)
How it was run: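 HepaRG, 48 h chemical exposure, 8-pt half-log series from 100 uM, 0.5% DMSO vehicle, duplicates. Read-out: EZR mRNA by TaqMan qRT-PCR (Fluidigm array), housekeeping-normalized; bidirectional curve fit vs DMSO baseline.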

[4] = read-out: Cytochrome P450 3A7 (Homo sapiens) (UniProt P24462); test: LTEA_HepaRG_CYP3A7: Life Technologies and Expression Analysis (LTEA) Assay for CYP3A7 using HepaRG (AID 2283492)
How it was run: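 qRT-PCR of CYP3A7 in HepaRG lysates after 48 h treatment; concentration-response (8 points, max 100 uM) analysed bidirectionally relative to 0.5% DMSO controls.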

CYP3A5 (gene 1577) = test: LTEA_HepaRG_CYP3A5: Life Technologies and Expression Analysis (LTEA) Assay for CYP3A5 using HepaRG (AID 2283493)
How it was run: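 Differentiated HepaRG cells in serum-free induction medium were dosed 48 h with test chemicals (8-point half-log series, top 100 uM, 0.5% DMSO, duplicate). CYP3A5 mRNA measured by qRT-PCR, normalized to ACTB, GAPDH, POLR2A; bidirectional fit versus DMSO.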

[5] = read-out: Fatty Acid-Binding Protein 1 (FABP1), FABP1 (gene 2168); test: LTEA_HepaRG_FABP1: Life Technologies and Expression Analysis (LTEA) Assay for Fatty Acid-Binding Protein 1 (FABP1) using HepaRG (AID 2283494)
How it was run: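 Differentiated human HepaRG cells exposed 48 h in serum-free induction medium to eight half-log concentrations up to 100 uM (0.5% DMSO), duplicate. FABP1 mRNA by qRT-PCR, normalised to ACTB, GAPDH, POLR2A; bidirectional fitting against DMSO.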

[6] = read-out: Cytochrome P450 4A22 (Homo sapiens) (UniProt Q5TCH4); test: LTEA_HepaRG_CYP4A22: Life Technologies and Expression Analysis (LTEA) Assay for Cytochrome P450 4A22 (CYP4A22) using HepaRG (AID 2283495)
How it was run: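 Concentration-response (8 points, max 100 uM, 0.5% DMSO) in human HepaRG liver cells after 48 h exposure. CYP4A22 mRNA by TaqMan qRT-PCR with housekeeping-gene normalization.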

[7] = read-out: Cytochrome P450 7A1 (Homo sapiens) (UniProt P22680); test: LTEA_HepaRG_CYP7A1: Life Technologies and Expression Analysis (LTEA) Assay for Cytochrome P450 7A1 (CYP7A1) using HepaRG (AID 2283496)
How it was run: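 Gene expression endpoint in human HepaRG liver cells treated for 48 h with test chemicals (up to 100 uM, 0.5% DMSO). Values come from bidirectional concentration-response fitting versus DMSO.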

[8] = read-out: Glutathione S-Transferase (GSTA2), GSTA2 (gene 2939); test: LTEA_HepaRG_GSTA2: Life Technologies and Expression Analysis (LTEA) Assay for Glutathione S-Transferase (GSTA2) using HepaRG (AID 2283497)
How it was run: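 Differentiated human HepaRG cells were exposed in duplicate for 48 h in serum-free induction medium, 8 points from 100 uM top in half-log steps, 0.5% DMSO. GSTA2 mRNA was measured by TaqMan qRT-PCR, normalized to ACTB, GAPDH and POLR2A; bidirectional fit versus DMSO.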

[9] = read-out: Glutamate-cysteine ligase catalytic (GCLC), GCLC (gene 2729); test: LTEA_HepaRG_GCLC: Life Technologies and Expression Analysis (LTEA) Assay for Glutamate-cysteine ligase catalytic (GCLC) using HepaRG (AID 2283498)
How it was run: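 Differentiated HepaRG cells exposed 48 h in serum-free induction medium, eight-point half-log series topping at 100 uM in 0.5% DMSO, duplicates. GCLC mRNA by qRT-PCR normalized to ACTB, GAPDH and POLR2A, fitted bidirectionally versus DMSO.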

[10] = read-out: growth arrest and DNA damage 45 (GADD45G), GADD45G (gene 10912); test: LTEA_HepaRG_GADD45G: Life Technologies and Expression Analysis (LTEA) Assay for growth arrest and DNA damage 45 (GADD45G) using HepaRG (AID 2283499)
How it was run: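 Concentration-response in HepaRG: 48 h dosing, 0.5% DMSO, highest level 100 uM. GADD45G expression by qRT-PCR, normalised to endogenous controls; bidirectional fit to DMSO.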

[11] = read-out: Glutamate-cysteine ligase regulatory (GCLM), GCLM (gene 2730); test: LTEA_HepaRG_GCLM: Life Technologies and Expression Analysis (LTEA) Assay for Glutamate-cysteine ligase regulatory (GCLM) using HepaRG (AID 2283500)
How it was run: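 Differentiated human HepaRG cells exposed 48 h in serum-free induction medium to 8-point half-log concentrations (top 100 uM, 0.5% DMSO), in duplicate. GCLM mRNA quantified by qRT-PCR, normalized to ACTB, GAPDH, POLR2A; bidirectional fitting versus DMSO.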

[12] = read-out: Glutathione S-transferase M3 (GSTM3), GSTM3 (gene 2947); test: LTEA_HepaRG_GSTM3: Life Technologies and Expression Analysis (LTEA) Assay for Glutathione S-transferase M3 (GSTM3) using HepaRG (AID 2283501)
How it was run: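 Expression of GSTM3 is determined by qRT-PCR in human liver HepaRG cells treated 48 h with an 8-point half-log range from 100 uM in 0.5% DMSO.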

[13] = read-out: Heat shock 70 kDa protein 1 (HSPA1A), gene 3303; test: LTEA_HepaRG_HSPA1A: Life Technologies and Expression Analysis (LTEA) Assay for Heat shock 70 kDa protein 1 (HSPA1A) using HepaRG (AID 2283502)
How it was run: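 Differentiated human HepaRG cells in serum-free induction medium were exposed in duplicate for 48 h to eight concentrations (top 100 uM, half-log steps, 0.5% DMSO). HSPA1A mRNA was quantified by qRT-PCR, normalized to ACTB, GAPDH and POLR2A, and fitted bidirectionally against DMSO.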

[14] = read-out: Hypoxia-inducible factor 1-alpha (Homo sapiens) (UniProt Q16665); test: LTEA_HepaRG_HIF1A: Life Technologies and Expression Analysis (LTEA) Assay for Hypoxia-inducible factor 1 (HIF1A) Trancription factor using HepaRG (AID 2283503)
How it was run: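 HepaRG, 48 h exposure, 8-pt half-log series from 100 uM, 0.5% DMSO vehicle, duplicates. Readout: HIF1A transcript by qRT-PCR (Fluidigm array), housekeeping-normalised. Bidirectional curve fit vs DMSO baseline.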

[15] = read-out: 3-Hydroxy-3-Methylglutaryl-CoA Synthase 2 (HMGCS2), HMGCS2 (gene 3158); test: LTEA_HepaRG_HMGCS2: Life Technologies and Expression Analysis (LTEA) Assay for 3-Hydroxy-3-Methylglutaryl-CoA Synthase 2 (HMGCS2) using HepaRG (AID 2283504)
How it was run: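 This steatosis marker was read as HMGCS2 mRNA change in HepaRG cells treated 48 h with up to 100 uM chemical. Normalisation used housekeeping genes; activity in either direction was fitted relative to 0.5% DMSO vehicle.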

HGF (gene 3082) = test: LTEA_HepaRG_HGF: Life Technologies and Expression Analysis (LTEA) Assay for Hepatocyte Growth Facto (HGF) using HepaRG (AID 2283505)
How it was run: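 Using HepaRG monolayers kept in 0.5% DMSO, chemicals were tested in duplicate over eight half-log concentrations from 100 uM for 48 h. Endpoint: HGF mRNA change relative to DMSO, normalized to ACTB/GAPDH/POLR2A.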

[16] = read-out: Insulin Like Growth Factor 1 (IGF1), IGF1 (gene 3479); test: LTEA_HepaRG_IGF1: Life Technologies and Expression Analysis (LTEA) Assay for Insulin Like Growth Factor 1 (IGF1) using HepaRG (AID 2283506)
How it was run: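 Differentiated human HepaRG cells were dosed for 48 h in serum-free induction medium with 0.5% DMSO, eight half-log concentrations up to 100 uM, in duplicate. IGF1 mRNA was quantified by qRT-PCR normalized to ACTB, GAPDH, POLR2A; bidirectional fitting versus DMSO.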

[17] = read-out: Intercellular Adhesion Molecule 1 (ICAM1), ICAM1 (gene 3383); test: LTEA_HepaRG_ICAM1: Life Technologies and Expression Analysis (LTEA) Assay for Intercellular Adhesion Molecule 1 (ICAM1) using HepaRG (AID 2283507)
How it was run: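 Using the human liver line HepaRG, compounds are tested in duplicate over 48 h at concentrations up to 100 uM. Expression is determined by TaqMan qRT-PCR, normalized to endogenous controls, and analysed relative to 0.5% DMSO vehicle.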

[18] = read-out: Insulin-like growth factor-binding protein 1 (IGFBP1), IGFBP1 (gene 3484); test: LTEA_HepaRG_IGFBP1: Life Technologies and Expression Analysis (LTEA) Assay for Insulin-like growth factor-binding protein 1 (IGFBP1) using HepaRG (AID 2283508)
How it was run: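 HepaRG, 48 h, 8 conc. (max 100 uM, half-log), duplicates, 0.5% DMSO. Readout: TaqMan qRT-PCR, ACTB/GAPDH/POLR2A normalisation. Fit: bidirectional vs DMSO.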

Measured: outcome

Chain of Hypoxia-inducible factor 1-alpha (Homo sapiens) (Q16665 whole entry, looked up): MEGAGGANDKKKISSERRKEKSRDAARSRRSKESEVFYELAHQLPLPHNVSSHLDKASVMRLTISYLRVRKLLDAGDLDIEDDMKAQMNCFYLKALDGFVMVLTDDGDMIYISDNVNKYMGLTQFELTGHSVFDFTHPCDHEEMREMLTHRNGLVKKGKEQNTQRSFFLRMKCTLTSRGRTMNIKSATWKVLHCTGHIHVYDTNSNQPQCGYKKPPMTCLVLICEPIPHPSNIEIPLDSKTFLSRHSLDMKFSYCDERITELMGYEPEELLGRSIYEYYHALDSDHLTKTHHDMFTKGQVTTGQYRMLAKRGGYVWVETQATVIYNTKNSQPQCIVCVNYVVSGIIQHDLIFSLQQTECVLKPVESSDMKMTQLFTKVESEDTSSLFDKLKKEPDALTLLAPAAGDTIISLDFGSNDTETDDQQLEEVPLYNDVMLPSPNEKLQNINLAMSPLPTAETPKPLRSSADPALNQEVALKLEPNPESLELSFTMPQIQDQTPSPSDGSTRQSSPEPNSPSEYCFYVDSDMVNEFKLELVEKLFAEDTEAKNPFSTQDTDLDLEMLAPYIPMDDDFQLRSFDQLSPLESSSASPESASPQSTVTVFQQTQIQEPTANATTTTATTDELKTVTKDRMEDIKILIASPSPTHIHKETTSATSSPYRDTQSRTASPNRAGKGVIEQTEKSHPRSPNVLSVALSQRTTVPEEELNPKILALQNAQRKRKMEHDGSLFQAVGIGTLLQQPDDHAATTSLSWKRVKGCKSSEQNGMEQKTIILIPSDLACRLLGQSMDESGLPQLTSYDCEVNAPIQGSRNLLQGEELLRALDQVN
Chain of Cytochrome P450 3A7 (Homo sapiens) (P24462 whole entry, looked up): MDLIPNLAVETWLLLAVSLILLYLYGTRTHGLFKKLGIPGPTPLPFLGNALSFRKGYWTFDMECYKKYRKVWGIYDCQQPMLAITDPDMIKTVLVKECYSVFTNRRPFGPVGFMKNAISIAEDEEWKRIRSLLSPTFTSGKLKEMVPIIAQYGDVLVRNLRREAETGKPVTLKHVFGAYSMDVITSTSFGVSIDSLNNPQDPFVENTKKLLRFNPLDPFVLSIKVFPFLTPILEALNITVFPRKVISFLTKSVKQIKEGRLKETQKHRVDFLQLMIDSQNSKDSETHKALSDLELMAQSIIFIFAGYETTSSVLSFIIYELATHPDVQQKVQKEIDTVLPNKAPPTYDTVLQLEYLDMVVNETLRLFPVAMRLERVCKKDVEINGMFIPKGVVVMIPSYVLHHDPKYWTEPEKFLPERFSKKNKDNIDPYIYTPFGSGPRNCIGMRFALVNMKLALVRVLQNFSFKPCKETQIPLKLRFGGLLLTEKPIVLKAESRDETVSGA

CCC(C)=NO
inactive: all assays above
